Data taken from PubChem BioAssay (NCI).
This is part of a sample that, as a whole, favours compounds with a hit. Of some 83,000 tested, about 20% had one in any assay.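 Interpretation: 100, growth as untreated; towards 0, rising growth inhibition; 0, no net growth; 0 to -100, cell death. Compounds scoring below 10 were considered active.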 Values without a mark were called inactive. Active and inactive are the calls of the source.

Columns and labels:
Test in all cases: NCI-60 one-dose screen, 48 h (100 = growth as untreated, 0 = no growth, -100 = all killed)
[1] = system: NCI-H23 lung; details: 10 µM unless noted
[2] = system: NCI-H226 lung; details: 10 µM unless noted
[3] = system: NCI-H322M lung; details: 10 µM unless noted
[4] = system: HOP-62 NSCLC; details: 10 µM unless noted
[5] = system: NCI-H460 lung; details: 10 µM unless noted
[6] = system: HOP-92 NSCLC; details: 10 µM
[7] = system: NCI-H522 lung; details: 10 µM unless noted
[8] = system: A549/ATCC NSCLC; details: 10 µM unless noted
[9] = system: 786-0 renal; details: 10 µM unless noted
[10] = system: COLO 205 colon; details: 10 µM unless noted
[11] = system: DU-145 prostate; details: 10 µM unless noted
[12] = system: K-562 leukemia; details: 10 µM unless noted
[13] = system: MALME-3M melanoma; details: 10 µM unless noted
[14] = system: MDA-MB-231 breast; details: 10 µM unless noted
[15] = system: RXF 393 renal; details: 10 µM unless noted
[16] = system: SF-268 CNS; details: 10 µM unless noted
[17] = system: SF-295 CNS; details: 10 µM unless noted
[18] = system: SF-539 CNS; details: 10 µM unless noted
[19] = system: UACC-257 melanoma; details: 10 µM unless noted

Compound | growth [1] | growth [2] [%] | growth [3] [%] | growth [4] [%] | growth [5] [%] | growth [6] | growth [7] | growth [8] [%] | growth [9] | growth [10] [%] | growth [11] [%] | growth [12] | growth [13] | growth [14] | growth [15] | growth [16] [%] | growth [17] | growth [18] | growth [19] [%]
CC1=NC2=NN3C(=NN2C(c2ccccc2)=C1)N=NC(c1ccc(Br)cc1)=C3c1ccc(Br)cc1 | 105% | 102 | 101 | 102 | 112 | 110% | 98.5% | 109 | 107% | 112 | 112 | 96.9% | 53.6% | 95.7% | 138% | 102 | 106% | 97.2% | 109
C#Cc1nc(C(=O)NCCC(=O)Nc2ccc(NC(=O)c3ccc(/C=C/C(=O)c4nccn4C)cc3)cc2)cs1 | 33.1% | 74.9 | 62.2 | 24.1 | 33.9 | 120% | 14.9% | 55.8 | -59.8% (active) | 56.1 | 21.1 | 8.97% (active) | 6.41% (active) | 5.11% (active) | 45.8% | 33.4 | 55.6% | -89.4% (active) | 78.5
Cn1ccnc1C(=O)/C=C/C=C/c1ccc(C(=O)Nc2ccc(F)cc2)cc1 | 18.2% | 54.7 | 61.1 | 44.7 | 34.2 | 82.9% | 4.66% (active) | 56.7 | 22.8% | 32.8 | 18.8 | 12.6% | 19.9% | 12.3% | -25.1% (active) | 22 | 59% | -25.4% (active) | 46.8
O=C1Nc2ccccc2/C1=C/c1ccc(CO)n1-c1ccc(Cl)cc1 | 67% | 81 | 102 | 59.7 | 35.6 | 75.4% | 53.7% | 59 | 88.4% | 71.8 | 81.4 | 19.3% | 27.6% | 58.1% | 57.1% | 74.2 | 33.8% | 44.5% | 83.4
Cc1ccc(NC(=O)c2ccc(CN3CCN(C)CC3)cc2)cc1Oc1ccc(-c2[nH]nc3ncnc(N)c23)cc1 | 99.6% | 98.5 | 97.3 | 104 | 110 | 98.3% | 89.9% | 98.8 | 63.7% | 28.1 | 106 | 9% (active) | 68.8% | 95.9% | 78.3% | 89 | 103% | 85.9% | 98.5
COC(=O)/C=C/c1c(C2(C)NC(=O)c3ccccc3N2)c(=O)oc2ccc(Cl)cc12 (configuration not stated) | 96.3% | 88.1 | 95.1 | 92.7 | 96.3 | 88.9% | 68.3% | 95.2 | 96.3% | 117 | 102 | 105% | 88.3% | 89.2% | 69.5% | 92.9 | 95.3% | 95.8% | 98
O=S(=O)(NCCNc1nccc(-n2cnc3ccccc32)n1)c1ccc(C(F)(F)F)cc1 | 54.5% | 62.7 | 85.3 | 66.1 | 57.8 | 54.9% | 38.2% | 55.4 | 69.6% | 64.9 | 71.8 | 40.8% | 71.4% | 64% | 38.2% | 59.5 | 44.7% | 64.8% | 36.8
C#CCNC1CCC(c2csc(C#C)n2)=C1C (configuration not stated) | -39.4% (active) | 75.4 | 90.8 | 28.2 | 98.9 | -50.6% (active) | 49.7% | 96.2 | 17.1% | 105 | 67.6 | 63% | -78.3% (active) | 8.61% (active) | 117% | 78.1 | -28.2% (active) | -92.4% (active) | 80.1
